Experimental data taken from PubChem BioAssay (NCI).
“And” between values parts separate entries of the source, which are not always exact repeats. Equal entries are not always repeated. This is part of a sample that, as a whole, favours compounds with a hit. Of some 79,000 tested, about 15% had one in any assay. The source made the active and inactive calls. No stated cut-off is given here; in the data, active means growth inhibition above about 70%; inactive means the rest.

Assay: NCI Yeast Anticancer Drug Screen. Data for the rad50 strain (AID 155);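 further: 0% = growth of vehicle-only cultures of the same strain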
Conditions: S. cerevisiae rad50 strain growth inhibition, active compounds read high; at 50.0 µM unless noted
Procedure, shortened: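 Yeast carrying a defined DNA repair defect were exposed to test compounds, and growth was compared with vehicle-treated controls to give percent inhibition.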

| Structure (SMILES) | growth inhibition |
| --- | --- |
| COc1ccc(-n2c(CCC(=O)O)nc3c2C(=O)c2ccccc2C3=O)cc1 | 31.6% (inactive) |
| COc1ccc(C(=O)O)c(Cc2ccc3ccccc3c2)c1 | 0.4% (inactive) |
| OCC(O)Cc1ccccc1 (stereo not given) | -7% (inactive) |
| CCCCCCCCCCCCCCCCCC(=O)CBr | 14% (inactive) |
| CC(=O)[C@@]1(O)CC[C@H]2[C@@H]3CC[C@@H]4C[C@H](O)CC[C@]4(C)[C@H]3[C@H](O)C[C@@]21C | -9.8% (inactive) |
| CC1=C/C(O)CC(=O)Cc2nc(co2)C(=O)N2CCC=C2C(=O)OC(C(C)C)C(C)/C=C\C(=O)NC/C=C\1 (stereo not given) | 39.5% (inactive) and -2.6% (inactive) |
| O=c1oc2ccccc2c(O)c1Cc1ccccc1Cc1c(O)c2ccccc2oc1=O | 4.4% (inactive) |
| O=[N+]([O-])c1ccccc1/C=C/c1ccccn1 | 2.4% (inactive) |
| COCS(=O)(=O)c1ccccc1 | 2.55% (inactive) |
| COc1ccc(C(N2CCNCC2)N2CCNCC2)cc1 | 13.7% (inactive) |
| N#CCCOc1ccc(N)cc1 | 0.55% (inactive) |
| O=C1/C(=C\C=C\c2ccccc2)CCCC/C1=C\C=C\c1ccccc1 | 11.3% (inactive) |
| CS/C(=N\c1nccs1)NC(=O)c1cccc(Cl)c1 | 7.65% (inactive) |
| Oc1c(CN2CCOCC2)ccc(CN2CCOCC2)c1O | 13.4% (inactive) |
| COc1ccc(NC(=O)c2ccc(OC)cc2)cc1 | 0.7% (inactive) |
| CS(=O)(=O)OCCN(CCOS(C)(=O)=O)c1ccc([N+](=O)[O-])cc1[N+](=O)[O-] | 22.6% (inactive) |
| O=C(OC(c1ccccc1)C(c1ccccc1)N1CCOCC1)c1ccc([N+](=O)[O-])cc1 (stereo not given) | 54.8% (inactive) |
| c1ccc(CN2CCOC2)cc1 | 15.6% (inactive) |
| COc1cc(N=C=S)ccc1NC(=O)c1cc(Br)cc(Br)c1O | 55.9% (inactive) |
| N#CCCCCCOCCOCCOCCOCCOCCCCCC#N | 12.8% (inactive) |

| Structure (SMILES) | growth inhibition |
| --- | --- |
| N#C/C(=C/c1ccccc1)c1ccccc1 | 42.5% (inactive) |
| CC(C)N(CC(C)(C)O)C(=O)c1ccccc1 | -5.35% (inactive) |
| CC(C)CNC(=O)c1ccccc1Cl | -22.9% (inactive) |
| O=C(CSS(=O)(=O)O)Nc1ccccc1 | 17.6% (inactive) |
| Cc1ccc(Nc2cc(C(=O)O)c(Nc3ccc(C)cc3)cc2C(=O)O)cc1 | 0.7% (inactive) |
| Cc1sc2ccccc2[n+]1CCC(=O)O | -23.1% (inactive) |
| CC(C)c1ccc(C2NC(c3ccccc3)c3c(ccc4ccccc34)O2)cc1 (stereo not given) | 36.9% (inactive) |
| C/C(CC(=O)Nc1cc(C)ccc1C)=N\NC(=O)c1ccncc1 | 11.8% (inactive) |
| O=S(=O)(N/N=C/c1cccc(Cl)c1Cl)c1ccccc1 | 9.3% (inactive) |
| COc1cc(Cc2nccc3cc(OC)c(OC)cc23)c(C(C)=O)cc1OC | 21.9% (inactive) |
| CCOC(=O)c1c[nH]c2c(Cl)c(Cl)ccc2c1=O | -4.65% (inactive) |
| COc1ccc(C(=O)Oc2ccccc2C(C)=O)cc1 | -2.65% (inactive) |
| O=Cc1cccc2ccc3cccc(C(=O)Cl)c3c12 | 20.4% (inactive) |
| O=C(CCCn1ccnc1[N+](=O)[O-])NCCn1cnc([N+](=O)[O-])n1 | 7% (inactive) |
| O=C(O)CCc1[nH]c(I)nc1I | 17.1% (inactive) |
| CCCSc1ncnc2nc[nH]c12 | 23.6% (inactive) |
| Cc1ccc(-c2c(C#N)c(O)n(NS(=O)(=O)c3ccccc3)c(=O)c2C#N)cc1 | 4.45% (inactive) |
| Cc1nc2ncnc(N)c2[nH]1 | 3.55% (inactive) |
| COC1C(O)C(n2ncc3c(SC)nc(SC)nc32)OC1C(O)CO (stereo not given) | 16.3% (inactive) |
| CC1=NN(C(=O)c2ccccc2O)C(=O)/C1=C/c1ccccc1O | -29.1% (inactive) |

Assay: NCI Yeast Anticancer Drug Screen. Data for the mec2-1 strain (AID 157)
Conditions: S. cerevisiae mec2-1 strain, active compounds read high; at 50.0 µM unless noted
Procedure, shortened: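 Each compound was tested on mec2-1 yeast, a strain altered in DNA damage repair or cell cycle control. Growth inhibition is reported relative to vehicle.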

| Structure (SMILES) | growth inhibition |
| --- | --- |
| COc1ccc(-n2c(CCC(=O)O)nc3c2C(=O)c2ccccc2C3=O)cc1 | 17.6% (inactive) |
| COc1ccc(C(=O)O)c(Cc2ccc3ccccc3c2)c1 | -4.7% (inactive) |
| OCC(O)Cc1ccccc1 (stereo not given) | -12.8% (inactive) |
| CCCCCCCCCCCCCCCCCC(=O)CBr | 9.9% (inactive) |
| CC(=O)[C@@]1(O)CC[C@H]2[C@@H]3CC[C@@H]4C[C@H](O)CC[C@]4(C)[C@H]3[C@H](O)C[C@@]21C | -3.7% (inactive) |
| CC1=C/C(O)CC(=O)Cc2nc(co2)C(=O)N2CCC=C2C(=O)OC(C(C)C)C(C)/C=C\C(=O)NC/C=C\1 (stereo not given) | -11.6% (inactive) and 18.7% (inactive) |
| O=c1oc2ccccc2c(O)c1Cc1ccccc1Cc1c(O)c2ccccc2oc1=O | 4.65% (inactive) |
| O=[N+]([O-])c1ccccc1/C=C/c1ccccn1 | 2.35% (inactive) |
| COCS(=O)(=O)c1ccccc1 | -6.1% (inactive) |
| COc1ccc(C(N2CCNCC2)N2CCNCC2)cc1 | 6.3% (inactive) |
| N#CCCOc1ccc(N)cc1 | -5.2% (inactive) |
| O=C1/C(=C\C=C\c2ccccc2)CCCC/C1=C\C=C\c1ccccc1 | -0.35% (inactive) |
| CS/C(=N\c1nccs1)NC(=O)c1cccc(Cl)c1 | 20.4% (inactive) |
| Oc1c(CN2CCOCC2)ccc(CN2CCOCC2)c1O | 17.3% (inactive) |
| COc1ccc(NC(=O)c2ccc(OC)cc2)cc1 | -8.9% (inactive) |
| CS(=O)(=O)OCCN(CCOS(C)(=O)=O)c1ccc([N+](=O)[O-])cc1[N+](=O)[O-] | -5.8% (inactive) |
| O=C(OC(c1ccccc1)C(c1ccccc1)N1CCOCC1)c1ccc([N+](=O)[O-])cc1 (stereo not given) | 8.3% (inactive) |
| c1ccc(CN2CCOC2)cc1 | 5.85% (inactive) |
| COc1cc(N=C=S)ccc1NC(=O)c1cc(Br)cc(Br)c1O | 39.4% (inactive) |
| N#CCCCCCOCCOCCOCCOCCOCCCCCC#N | 12.9% (inactive) |

| Structure (SMILES) | growth inhibition |
| --- | --- |
| N#C/C(=C/c1ccccc1)c1ccccc1 | 12.6% (inactive) |
| CC(C)N(CC(C)(C)O)C(=O)c1ccccc1 | 11.7% (inactive) |
| CC(C)CNC(=O)c1ccccc1Cl | 20.1% (inactive) |
| O=C(CSS(=O)(=O)O)Nc1ccccc1 | -0.65% (inactive) |
| Cc1ccc(Nc2cc(C(=O)O)c(Nc3ccc(C)cc3)cc2C(=O)O)cc1 | -10.6% (inactive) |
| Cc1sc2ccccc2[n+]1CCC(=O)O | -14% (inactive) |
| CC(C)c1ccc(C2NC(c3ccccc3)c3c(ccc4ccccc34)O2)cc1 (stereo not given) | -4.85% (inactive) |
| C/C(CC(=O)Nc1cc(C)ccc1C)=N\NC(=O)c1ccncc1 | -0.4% (inactive) |
| O=S(=O)(N/N=C/c1cccc(Cl)c1Cl)c1ccccc1 | 3% (inactive) |
| COc1cc(Cc2nccc3cc(OC)c(OC)cc23)c(C(C)=O)cc1OC | -22.9% (inactive) |
| CCOC(=O)c1c[nH]c2c(Cl)c(Cl)ccc2c1=O | -19.1% (inactive) |
| COc1ccc(C(=O)Oc2ccccc2C(C)=O)cc1 | -7.05% (inactive) |
| O=Cc1cccc2ccc3cccc(C(=O)Cl)c3c12 | 46.9% (inactive) |
| O=C(CCCn1ccnc1[N+](=O)[O-])NCCn1cnc([N+](=O)[O-])n1 | 17.2% (inactive) |
| O=C(O)CCc1[nH]c(I)nc1I | 14.3% (inactive) |
| CCCSc1ncnc2nc[nH]c12 | -1% (inactive) |
| Cc1ccc(-c2c(C#N)c(O)n(NS(=O)(=O)c3ccccc3)c(=O)c2C#N)cc1 | 6.4% (inactive) |
| Cc1nc2ncnc(N)c2[nH]1 | -11% (inactive) |
| COC1C(O)C(n2ncc3c(SC)nc(SC)nc32)OC1C(O)CO (stereo not given) | -3.95% (inactive) |
| CC1=NN(C(=O)c2ccccc2O)C(=O)/C1=C/c1ccccc1O | -11.8% (inactive) |
